Outcome and AC50 data for 38 compounds are collected here from PubChem BioAssay (EPA / NIEHS).

The nature of assay [1]: TOX21_p53_BLA_p3_viability: Viability Assessment in the Tox21 HCT-116 p53 Agonism Beta-lactamase Assay, Phase 3 (AID 2283593).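 Further: cells exposed to compound for 16 h before reading.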 An outline of the steps: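 HCT116 cells, 4000/well, dosed 5 h after plating by pin transfer (217-fold dilution from DMSO stock) and incubated 16 h at 37C, 5% CO2. Viability read as ATP luminescence with CellTiter-Glo after 30 min at room temperature.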

A short description of assay [2]: TOX21_p53_BLA_p4_viability: Viability Assessment in the Tox21 HCT-116 p53 Agonism Beta-lactamase Assay, Phase 4 (AID 2283597).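 Further: hits lower the luminescence signal meaning cytotoxicity.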 The method in brief:
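Cytotoxicity as reduced cellular ATP (CellTiter-Glo luminescence, 30 min room temperature), measured in the same wells following the CCF4 FRET p53 reading. Human HCT-116 cells received compounds in DMSO (217-fold dilution) for 16 h.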

In assay [3] the target is Cellular tumor antigen p53 (Homo sapiens) (UniProt P04637). As to the kind of experiment: TOX21_p53_BLA_p5_ratio: Tox21 HCT-116 p53 Agonism Beta-lactamase Assay, Ratio, Phase 5 (AID 2283599). The method in brief: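 HCT-116 p53-bla cells (4000/well) plated 5 h, dosed with compound (217-fold DMSO dilution) for 16 h at 37 C; CCF4-AM substrate 2 h at room temperature. Activity is the 460/530 nm emission ratio (405 nm excitation), fitted in gain-of-signal direction versus DMSO.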
Sequence of Cellular tumor antigen p53 (Homo sapiens) (P04637 whole entry, looked up): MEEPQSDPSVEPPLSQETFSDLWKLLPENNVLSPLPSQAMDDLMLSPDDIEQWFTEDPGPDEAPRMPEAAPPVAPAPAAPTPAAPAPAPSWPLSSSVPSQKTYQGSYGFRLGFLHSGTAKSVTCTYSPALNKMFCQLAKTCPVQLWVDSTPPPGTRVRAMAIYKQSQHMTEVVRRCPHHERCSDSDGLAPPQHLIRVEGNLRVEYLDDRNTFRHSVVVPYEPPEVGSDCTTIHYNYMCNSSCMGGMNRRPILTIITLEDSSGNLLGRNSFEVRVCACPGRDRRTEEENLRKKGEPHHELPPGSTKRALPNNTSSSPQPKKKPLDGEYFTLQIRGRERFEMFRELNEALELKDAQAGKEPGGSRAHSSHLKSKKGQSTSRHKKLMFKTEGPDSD

Assay [4] has the same target. Description: TOX21_p53_BLA_p4_ratio: Tox21 HCT-116 p53 Agonism Beta-lactamase Assay, Ratio, Phase 4 (AID 2283601). An outline of the steps:
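HCT-116 p53 beta-lactamase reporter cells (4000/well) preincubated 5 h, then compound (217-fold dilution of DMSO stock) for 16 h at 37C. CCF4-AM substrate added 2 h at room temperature; 460/530 nm emission ratio fitted upward versus DMSO.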

The target is the same in assay [5]. Description: TOX21_p53_BLA_p3_ratio: Tox21 HCT-116 p53 Agonism Beta-lactamase Assay, Ratio, Phase 3 (AID 2283596). An outline of the steps:
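Cells were seeded at 4000/well, rested 5 h at 37C, then dosed with DMSO compound solutions (217-fold dilution) for 16 h. CCF4-AM substrate was loaded for 2 h at room temperature, and the 460/530 nm emission ratio was fitted for gain of signal versus DMSO.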

The nature of assay [6]: TOX21_p53_BLA_p5_viability: Viability Assessment in the Tox21 HCT-116 p53 Agonism Beta-lactamase Assay, Phase 5 (AID 2283600). The method in brief: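 Viability came from CellTiter-Glo ATP luminescence, read after 30 min at room temperature. Before this, HCT-116 p53-bla cells (4000/well) had 16 hours of compound exposure at 37C, with DMSO stocks diluted 217-fold on transfer.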

Assay [7] in a line: CCTE_Harrill_HTTr_Viability_MCF7: CCTE's 6-hour Cell Viability Assessment for the High-Throughput Transcriptomics (HTTr) Platform, in MCF-7 cells cultured in DMEM + 10% fetal bovine serum, Harrill Lab (AID 2284010; active means hit-call score of the fitted dose curve at least 0.9, where 1 is the maximum; inactive means score below 0.9). The method in brief:
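Propidium iodide exclusion, imaged by high-content analysis, gauged viability after a six-hour exposure across eight concentrations. Cells were MCF-7 grown in DMEM with 10% fetal bovine serum; fits run in both directions against DMSO.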

Assay [8] in a line: CCTE_Harrill_HTTr_Apoptosis_MCF7: CCTE's 6-hour Apoptosis Assessment for the High-Throughput Transcriptomics (HTTr) Platform, in MCF-7 cells cultured in DMEM + 10% fetal bovine serum, Harrill Lab (AID 2284011; active means hit-call score of the fitted dose curve at least 0.9, where 1 is the maximum; inactive means score below 0.9). The method in brief:
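High-content imaging of CellEvent Caspase 3/7 Green signal follows a six-hour exposure, with eight concentrations per chemical. MCF-7 cells grown in DMEM plus 10% fetal bovine serum; activity fitted in both directions against DMSO.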

Assay [9] is described as follows: CCTE_Harrill_HTTr_CellCount_MCF7: CCTE's Cell Proliferation Assessment for the High-Throughput Transcriptomics (HTTr) Platform, Harrill Lab (AID 2284012).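 Further: cells exposed to compound for six hours; intended direction is loss of nuclei count meaning fewer cells.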 The method in brief: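 Cell count from high-content imaging of Hoechst-labeled nuclei serves as viability/growth readout. Chemicals were applied to MCF-7 cells in eight concentrations for six hours, with fitting in both directions relative to DMSO.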

Records with an inconclusive call do not appear. The source made the active and inactive calls. How the source made its calls, unless noted: active means hit-call score of the fitted dose curve at least 0.9, where 1 is the maximum; inconclusive means response in the unintended direction; inactive means score below 0.9.

As usually defined, the AC50 is the concentration giving half of the maximal activity seen.

For `O=C1C(=O)c2cccc3cccc1c23`, the outcome in assay [1] and in assay [3] was inactive. Moreover, the AC50 is 33 µM (active) in assay [2] and 9.63 µM (active) in [4].

For `C[N+](C)(C)CCCl`, the compound was called inactive in assay [1], in assay [5] and in [4].

As to `O=[N+]([O-])c1cccc2cccnc12`, the compound was classed as inactive in [1], in assay [5], in assay [3], in [6] and in assay [4].

`Cc1ccccc1-n1c(CF)nc2ccc(N)cc2c1=O`: the call in [1] and in assay [3] was inactive.

Regarding `NC1=NC(=O)N2CC12` (centres undefined), the result in assay [5], in assay [2], in assay [3] and in assay [4] was inactive.

Consider `Cc1cc(OC(=O)N(C)C)nn1C(=O)N(C)C`, for which the compound was called inactive in [2], in assay [3], in [6] and in assay [4].

Turning to `O=C1OC(c2ccc(O)c(S(=O)(=O)O)c2)(c2ccc(O)c(S(=O)(=O)O)c2)c2c(Br)c(Br)c(Br)c(Br)c21`, the outcome in [5], in assay [6] and in [4] was inactive.

As to `CCCCCBr`, the call in assay [2] and in assay [3] was inactive.

In the case of `O=S(=O)(Cl)Cl`, the result in assay [3] and in assay [6] was inactive.

With `CCCCCCCCn1cc[n+](C)c1`, the AC50 in [5] is 14.7 µM (active) [middle of 4 runs]. Also, the outcome in assay [3] and in assay [4] was inactive.

For `CN=C=O`, in assay [4], the outcome was inactive.

On to `CCN(CC)CCN1C(=O)CN=C(c2ccccc2F)c2cc(Cl)ccc21`, for which the compound was called inactive in [2] and in [6].

As to `CN1C(=O)CC(=O)N(c2ccccc2)c2cc(Cl)ccc21`, the compound was classed as inactive in assay [2], in assay [3], in [6] and in assay [4].

As for `ClC(Cl)C(Cl)Cl`, the outcome in assay [3] and in [4] was inactive.

For the compound `CC(Cc1ccc2c(c1)OCO2)NO` (centres undefined), the outcome in [3] and in assay [4] was inactive.

Consider `C[C@@H]1[C@H]2Cc3ccc(O)cc3[C@]1(C)CCN2C`, for which the compound was classed as inactive in [2] and in [6].

As to `O=C=NC1CCCCC1`, the compound was called inactive in [2], in assay [3], in assay [6] and in assay [4].

On to `O=c1[nH]c2ccccc2n1CCCN1CCC(n2c(=O)[nH]c3cc(Cl)ccc32)CC1`, for which the result in assay [6] was inactive.

Take `CC1CCCC1`: the result in [5], in assay [3] and in [4] was inactive.

Consider `CC(=O)[C@@]1(O)CC[C@H]2[C@@H]3CCC4=CC(=O)CC[C@]4(C)C3(F)[C@@H](O)C[C@@]21C` (some centres undefined), for which the compound was called inactive in [2] and in [6].

In the case of `COc1ccc2[nH]cc(CCN(C(C)C)C(C)C)c2c1`, the outcome in [3] and in assay [4] was inactive.

On to `CC(C)NC(C)Cc1ccc(I)cc1` (centres undefined), for which the outcome in assay [2], in [3], in [6] and in [4] was inactive.

`CC1(C)S[C@@H]2[C@H](N)C(=O)N2[C@H]1C(=O)O`: the outcome in assay [2], in assay [3] and in [6] was inactive.

As for `CCN(CC)CCc1c[nH]c2ccccc12`, in assay [4], the outcome was inactive.

Take `C[C@H](N)[C@H](O)c1ccc(O)c(O)c1`: the result in assay [5], in assay [3] and in [4] was inactive.

On to `CCCCCCCCCC(=O)O[C@H]1CC[C@H]2[C@@H]3CCC4=CC(=O)CC[C@@H]4[C@H]3CC[C@]12C`, for which the outcome in assay [5] and in assay [4] was inactive.

Consider `CCCN1CCC[C@@H]2Cc3[nH]ncc3C[C@H]21`, for which the compound was classed as inactive in [6] and in [4].

For `O=C1Nc2ccc(Cl)cc2C(c2ccccc2Cl)=NC1O` (centres undefined), the call in assay [6] and in [4] was inactive.

Consider `O=C(Cl)C(Cl)Cl`, for which the result in assay [5], in [3], in assay [6] and in [4] was inactive.

Regarding `N#CCCl`, the call in assay [2], in assay [3], in assay [6] and in assay [4] was inactive.

`CC[C@H]1C[C@@H]2C[C@H]3c4[nH]c5ccc(OC)cc5c4CCN(C2)[C@@H]13`: the outcome in assay [5] and in assay [4] was inactive.

With `CN[C@@H](C)[C@H](O)c1ccccc1`, the outcome in assay [5], in assay [3], in assay [6] and in [4] was inactive.

As for `CCc1cc(OC)c(C[C@H](C)N)cc1OC`, the result in [2], in assay [3], in [6] and in assay [4] was inactive.

For `O=P(Cl)(Cl)Cl`, the result in [3], in [6] and in [4] was inactive.

Turning to `Cc1ccc2cc(C)ccc2c1`, the outcome in assay [5], in [3], in assay [6], in assay [4], in assay [7] and in assay [8] was inactive.

Turning to `CCCCCCCCCC(=O)O[C@H]1CC[C@H]2[C@@H]3CCC4=CC(=O)CC[C@]4(C)[C@H]3CC[C@]12C`, the result in assay [3] and in assay [4] was inactive.

On to `COc1cccc([C@@]2(O)CCCC[C@@H]2CN(C)C)c1`, for which the outcome in assay [5], in assay [4], in assay [7], in [8] and in [9] was inactive.

For `CCN[C@@H](C)Cc1ccccc1`, the compound was called inactive in assay [2].
